In the library only some 6.8% were active in any assay of this set; here they are far more common.
NADH enzymes: inhibitors of PK/LDH coupling enzymes, profiling panel, artefact control, biochemical, MLSMR library; 0.02% of 65,000 active; IC50, µM (doses to about 10 µM); coupled PK/LDH NADH assays, four targets;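 active = single-dose screening hits from any of four coupled enzyme assays that gave an IC50 when retested across doses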;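 also: the DPM-DC format reads NADH fluorescence rather than 340 nm absorbance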
Fluor 339 460: intrinsic fluorescence of library compounds, ex339/em460 – biochemical, MLSMR library, data from DPM-DC assay, artefact control, profiling panel. AID 709, 2007. 5.5% of 65,000 active. fluorescence fold increase at 10 µM. compound autofluorescence, ex339/em460 nm, NADH buffer; active compounds read high; 1 = no-compound wells, NADH background;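 active = at 10 µM, mean starting fluorescence two-fold or more over control wells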;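 also: signal is the first read of a kinetic run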
Abs 340nm: compound light absorbance at 340 nm, profiling panel, artefact control, biochemical, MLSMR library, data from PS, PMK, MK assays; compound absorbance at 340 nm, fold over control; fold change at 10 µM; 65,000 tested, under 10 active; AID 708, 2007;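 active = at 10 µM dose, initial 340 nm absorbance at least 2 fold that of control wells; inactive = change under 2 fold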;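 also: initial absorbance extrapolated from kinetic A340 decline of NADH oxidation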
PMK inhibit: S. pneumoniae PMK inhibitors, primary screen, biochemical, mevalonate pathway, pilot trial included | phosphomevalonate kinase (Streptococcus pneumoniae D39) | purified PMK, PK/LDH-coupled NADH absorbance 340 nm | inhibition, % at 10 µM | 0.49% of 65,000 active | AID 539, 2006;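 active = top-ranked compounds by inhibition in the single 10 µM screen, taking a fixed number of the strongest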
Spn MK inh: S. pneumoniae MK inhibitors, primary screen, biochemical, PK/LDH-coupled NADH absorbance. AID 555, 2006. 0.48% of 65,000 active. inhibition, % at 10 µM. purified MK, PK/LDH-coupled NADH absorbance 340 nm. mevalonate kinase [Streptococcus pneumoniae D39];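 active = ranked among the strongest by inhibition in the single 10 µM screen, a fixed top-ranked set picked for dose follow-up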
Spn DPM-DC inh: S. pneumoniae DPM-DC inhibitors, primary screen, biochemical, PK/LDH-coupled NADH fluorescence; AID 556, 2006; purified DPM-DC; 0.49% of 65,000 active; diphosphomevalonate decarboxylase (Streptococcus pneumoniae D39); calls only at 10 µM;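 active = the 320 compounds with the highest percent inhibition in the single-dose primary screen, excluding strongly autofluorescent ones, cut at about 32% in these data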;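 also: kinetic rate of NADH fluorescence loss reporting ADP formed by the decarboxylase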
Numbers stand for hits.

Screening O=C1Nc2ccc(S(=O)(=O)N3CCCCCC3)c3cccc1c23 returned NADH enzymes inactive, Fluor 339 460 2.1, Abs 340nm inactive, PMK inhibit inactive and Spn MK inh inactive.
NC1=NC(c2ccc(Cl)cc2)n2c(nc3ccccc32)N1 (centres undefined) was read as NADH enzymes inactive, Fluor 339 460 inactive, Abs 340nm inactive, PMK inhibit inactive, Spn MK inh inactive and Spn DPM-DC inh inactive.
For CCC(C)N(C(=O)COC(=O)Cc1n[nH]c(=O)c2ccccc12)C1CCS(=O)(=O)C1 (centres undefined) the results were NADH enzymes inactive, Fluor 339 460 inactive, Abs 340nm inactive, PMK inhibit inactive, Spn MK inh inactive and Spn DPM-DC inh inactive.
For Cc1ccc(-c2nnc(SCC(=O)O)n2N)cc1 the results were NADH enzymes inactive, Fluor 339 460 inactive, Abs 340nm inactive, PMK inhibit inactive, Spn MK inh inactive and Spn DPM-DC inh inactive.
For Cn1cc(C(=O)N2CCN(C(=O)c3ccco3)CC2)c2c3ccccc3n(C)c2c1=O the results were NADH enzymes inactive, Fluor 339 460 3.5, Abs 340nm inactive, PMK inhibit inactive, Spn MK inh inactive and Spn DPM-DC inh inactive.
`CCOC(=O)CSc1nnc(-c2cccnc2)n1Cc1ccccc1` gave NADH enzymes inactive, Fluor 339 460 inactive, Abs 340nm inactive, PMK inhibit inactive, Spn MK inh inactive and Spn DPM-DC inh inactive.
Screening COc1cc(OC)cc(-c2nnc(Nc3nc4c(F)cccc4s3)o2)c1 returned NADH enzymes inactive, Fluor 339 460 3.4, Abs 340nm inactive, PMK inhibit inactive and Spn MK inh inactive.
Screening CC1(C)Cc2c(c(N3CCOCC3)nc3sc(C#N)c(N)c23)CS1 returned NADH enzymes inactive, Fluor 339 460 2.5, Abs 340nm inactive, PMK inhibit inactive and Spn MK inh inactive.
Screening CN(C)c1ccc(-c2nn3c(-c4ccc(Cl)cc4)nnc3s2)cc1 returned NADH enzymes inactive, Fluor 339 460 inactive, Abs 340nm inactive, PMK inhibit inactive, Spn MK inh inactive and Spn DPM-DC inh inactive.
COc1cc(OC)cc(-c2cc3nc4c(c(N5CCN(c6ncccn6)CC5)n3n2)CCCC4)c1 was read as NADH enzymes inactive, Fluor 339 460 3.8, Abs 340nm inactive, PMK inhibit inactive, Spn MK inh inactive and Spn DPM-DC inh inactive.
COc1ccc(-c2nnc(Nc3nc4c(OC)cccc4s3)o2)c(OC)c1 was read as NADH enzymes inactive, Fluor 339 460 2.3, Abs 340nm inactive, PMK inhibit inactive, Spn MK inh inactive and Spn DPM-DC inh active.
For O=C(Nc1ccc2nc(-c3cccs3)[nH]c2c1)c1cccs1 the results were NADH enzymes inactive, Fluor 339 460 2.4, Abs 340nm inactive, PMK inhibit inactive, Spn MK inh inactive and Spn DPM-DC inh inactive.
For Cc1cc(-c2cccs2)n[nH]1 the results were NADH enzymes inactive, Fluor 339 460 inactive, Abs 340nm inactive, PMK inhibit inactive, Spn MK inh inactive and Spn DPM-DC inh inactive.
Screening CN(C)c1ccc(/C(=N\O)c2ccccc2)cc1 returned NADH enzymes inactive, Fluor 339 460 inactive, Abs 340nm inactive, PMK inhibit inactive, Spn MK inh inactive and Spn DPM-DC inh inactive.
`N#Cc1nc(-c2ccc(OCc3ccc(Cl)cc3)cc2)oc1NCCCn1ccnc1` gave NADH enzymes inactive, Fluor 339 460 inactive, Abs 340nm inactive, PMK inhibit inactive, Spn MK inh inactive and Spn DPM-DC inh inactive.
`Cc1ccccc1Cn1ccc(NC(=O)c2cc3nc(-c4ccco4)cc(C(F)(F)F)n3n2)n1` gave NADH enzymes inactive, Fluor 339 460 3.8, Abs 340nm inactive, PMK inhibit inactive and Spn MK inh inactive.
Screening COC(=O)C1=C(NC(=O)c2ccc(C)c(C)c2)CCS1 returned NADH enzymes inactive, Fluor 339 460 2.7, Abs 340nm inactive, PMK inhibit inactive, Spn MK inh inactive and Spn DPM-DC inh inactive.
`CCN(CC)CCCN(Cc1cc2cc(OC)ccc2[nH]c1=O)C(=O)Nc1ccccc1` gave NADH enzymes inactive, Fluor 339 460 inactive, Abs 340nm inactive, PMK inhibit inactive, Spn MK inh inactive and Spn DPM-DC inh inactive.
`C=CCOC(=O)C1=C(C)NC(SCC(=O)NC(=O)OCC)=C(C#N)C1c1cccnc1` (centres undefined) gave NADH enzymes inactive, Fluor 339 460 3.1, Abs 340nm inactive, PMK inhibit inactive, Spn MK inh inactive and Spn DPM-DC inh inactive.
O=c1c2c(nc3c(-c4cccc(Br)c4)c[nH]n13)CCCC2 was read as NADH enzymes inactive, Fluor 339 460 2.7, Abs 340nm inactive, PMK inhibit inactive, Spn MK inh inactive and Spn DPM-DC inh inactive.
Screening Cc1onc(-c2c(Cl)cccc2Cl)c1C(=O)Nc1ccc2c(c1)OCO2 returned NADH enzymes inactive, Fluor 339 460 inactive, Abs 340nm inactive, PMK inhibit 28, Spn MK inh inactive and Spn DPM-DC inh inactive.
For CCNc1cc2oc(=O)c(CN3CCOCC3)c(C)c2cc1C the results were NADH enzymes inactive, Fluor 339 460 2.2, Abs 340nm inactive, PMK inhibit inactive and Spn MK inh inactive.
For COc1ccc(-c2nnn(CCc3nn[nH]n3)n2)cc1OC the results were NADH enzymes inactive, Fluor 339 460 inactive, Abs 340nm inactive, PMK inhibit inactive, Spn MK inh inactive and Spn DPM-DC inh inactive.
Screening Cc1cc(N2CCCC2)nc(-c2ccccc2O)n1 returned NADH enzymes inactive, Fluor 339 460 2.6, Abs 340nm inactive, PMK inhibit inactive, Spn MK inh inactive and Spn DPM-DC inh inactive.
Cc1ccc(C2C3=C(CC(C)(C)CC3=O)Nc3n[nH]c(C)c32)cc1 (centres undefined) was read as NADH enzymes inactive, Fluor 339 460 4.9, Abs 340nm inactive, PMK inhibit inactive and Spn MK inh inactive.
Screening Cc1ccc(C2C3=C(CC(C)(C)CC3=O)NC3=C2C(=O)CC(C)(C)C3)o1 returned NADH enzymes inactive, Fluor 339 460 inactive, Abs 340nm inactive, PMK inhibit inactive, Spn MK inh inactive and Spn DPM-DC inh inactive.
Screening Nc1c(S(=O)(=O)c2cccs2)c2nc3ccccc3nc2n1/N=C/c1cccc(O)c1 returned NADH enzymes inactive, Fluor 339 460 4, Abs 340nm inactive, PMK inhibit inactive and Spn MK inh inactive.
For CC1(C)Cc2c(C#N)c(OCC(=O)c3ccc(Cl)cc3)nc(-c3ccco3)c2CO1 the results were NADH enzymes inactive, Fluor 339 460 2.1, Abs 340nm inactive, PMK inhibit inactive, Spn MK inh inactive and Spn DPM-DC inh inactive.
N#CCSc1n[nH]c2nc3c(c(=O)n12)C1(CCCC1)Cc1ccccc1-3 was read as NADH enzymes inactive, Fluor 339 460 2.2, Abs 340nm inactive, PMK inhibit inactive and Spn MK inh inactive.
Screening COc1ccc(-c2nc(C#N)c(NCc3ccccc3Cl)o2)cc1 returned NADH enzymes inactive, Fluor 339 460 3.1, Abs 340nm inactive, PMK inhibit inactive, Spn MK inh inactive and Spn DPM-DC inh inactive.

From PubChem
